The nature of assay [1]: reducers of endogenous Her2 protein level, primary screen, SKBR3 breast tumor cells, AlphaScreen, ATP viability (AID 461;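 active means Her2 level under about 52% in both replicate screens, with viability over 70% of control, limit read from the data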;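 on Her2 level: lower value means less Her2 protein in the cells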;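 on viability: percent of carrier control wells set as 100% viability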). To be noted: 18-24 h, measured here: SKBR3 viability, ATP luminescence, at 10 µM. In general terms: In Alpha technology, singlet oxygen from a donor bead excites a nearby acceptor bead.
Assay [2] has as its target Receptor tyrosine-protein kinase erbB-2 (Homo sapiens) (UniProt P04626). Described as above. To be noted: 18-24 h, at 10 µM, stronger effect = lower value.
Assay [3] is described as follows: SK-BR-3 cell growth inhibitors, pilot screen, 24 h, human (AID 572;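 active means viability at or below 10% of carrier control in both of two separate runs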;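 further: compound exposure lasted between 18 and 24 h rather than exactly 24 h; 100% = carrier-treated control wells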). The settings on record: SK-BR-3 viability, CellTiter-Glo luminescence, at 10 µM, stronger effect = lower value. For orientation: In ATP-based viability assays light output follows the ATP content of the culture.
Assay [4] is described as follows: HUVEC growth inhibition – cell-based, human, primary screen (AID 575;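 active means viability at or below 30% in both replicate assays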;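 further: 100% = median of untreated cell wells with 0.1% DMSO on each plate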). To be noted: HUVEC proliferation, CellTiter-Glo luminescence, 72 h; at 10 µM; stronger effect = lower value.
Assay [5] is described as follows: growth inhibitors of H69AR lung tumor, primary screen, human, duplicate replicates (AID 580;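 active means viability at or under a set limit in both replicates, limit being median viability minus 3 SD, cut at about 48% in these data, passing the limit was not always enough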;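 further: 100% = mean luminescence of untreated wells and 0% = no signal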). The settings on record: H69AR lung tumor cells viability, ATP luminescence, 72 h; at 10 µM; stronger effect = lower value.
The nature of assay [6]: reversal of MRP1-mediated doxorubicin resistance, pilot screen, H69AR cells, doxorubicin co-treatment (AID 601;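 active means viability loss from added drug above about 55%, and viability with drug at most 40%, in both replicates, limit read from the data, passing the limit was not always enough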). The settings on record: CellTiter-Glo, 72 h, at 10 µM; for differential viability (reversal): stronger effect = higher value.
The nature of assay [7]: 384-well plate pilot, post-Golgi transport modulator project, inhibition of yeast transport mutant growth (AID 636; in the data active means inhibition above about 31%). The settings on record: absorbance 615 nm, about 18 h, stronger effect = higher value.
Assay [8] is described as follows: growth suppression of yeast trafficking mutant, preliminary HTS, modulators of trafficking downstream of Golgi apparatus project, 1536-format plate, OD 615 nm (AID 637; in the data active means inhibition above about 30%). The settings on record: yeast transport mutant growth, absorbance 615 nm, 18 h; stronger effect = higher value.
Assay [9] is described as follows: OD615 S. cerevisiae growth inhibition, permissive medium, pilot counter-assay, permissive growth control for S. cerevisiae lifespan shortening project (AID 705;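 active means growth inhibition above 25% in both replicates, a cutoff set 3 SD above the mean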). The settings on record: OD615, 24 h, at 10 µM, stronger effect = higher value.
Assay [10] is described as follows: Restrictive medium S. cerevisiae growth inhibition, OD615, pilot screen of yeast lifespan reduction project, restrictive growth control (AID 706;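 active means growth inhibition above a set limit, 3 SD over mean compound inhibition, in both replicates, cut at about 43% in these data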;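 further: modified DeaD lifespan yeast strain shifted to restrictive glucose medium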). To be noted: OD615, 48 h, at 10 µM, stronger effect = higher value.
Assay [11] can be described thus: viability gain of MRP-1-high H69AR cells under doxorubicin, pilot screen, MRP-1 activator project, CellTiter-Glo, duplicate (AID 807;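 active means viability increase at or above a cutoff of the median across tested compounds plus 3 SD, cut at about 8.5% in these data, passing the limit was not always enough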;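 further: compound pretreatment 18-22 h then 72 h combined with doxorubicin; 0% = doxorubicin alone and 100% = vehicle without doxorubicin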). The settings on record: H69AR viability with doxorubicin, CellTiter-Glo luminescence; at 10 µM; stronger effect = higher value.
A short description of assay [12]: growth suppression of beta-catenin knockout HCT116, pilot screen, human colon tumor cells (AID 823;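 active means cell viability at or below a set limit in both duplicate runs, the limit being the all-compound median minus 4 SD, cut at about 23% in these data, passing the limit was not always enough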;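 further: 0% = wells killed by 20 µM Hyamine and 100% = untreated DMSO cell wells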). To be noted: CellTiter-Glo, 60 h, at 10 µM, stronger effect = lower value.
Assay [13] is described as follows: growth suppression of PTEN-deleted HCT116, pilot screen, cell-based, HCT116 clonal line, CellTiter-Glo (AID 824;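 active means viability at or below 27.92% in each of two runs, the all-compound median minus 4 SD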;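 further: 0% = 20 µM Hyamine control and 100% = vehicle cell control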). The settings on record: 60 h, at 10 µM, stronger effect = lower value.
Assay [14] is described as follows: inhibitors of the yeast RAM network, pilot screen, dse1pr::URA3 reporter, 5-FOA selection (AID 869).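 Further: 0% = DMSO wells with no growth and 100% = 10 µM 1-NA-PP1 with full growth; RAM network block rescues cells from 5-FOA so hits raise OD615 growth.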 To be noted: S. cerevisiae dse1pr::URA3 5-FOA growth, OD615, 2 d; at 10 µM; stronger effect = higher value; strain carries analog-sensitive mutant Cbk1 kinase.
Assay [15] is described as follows: RAM signaling pathway blockade in yeast – S. cerevisiae, Pdr1DBD-CYC8 efflux-inhibited sensitized strain, primary screen (AID 1298;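 active means RAM network inhibition above 8.4% in each of two replicates, 3 SD over the compound average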;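 further: 0% = DMSO untreated cells without growth and 100% = 10 µM 1-NA-PP1 full growth; higher means more yeast growth rescued from 5-FOA killing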). The settings on record: S. cerevisiae cbk1-as DSE1-URA3 strain, 5-FOA growth OD615, 2 d; at 50 µM; stronger effect = higher value.
[16] abbreviates: H69AR cells + 2 uM doxorubicin, measured here: viability with 2 uM doxorubicin, stronger effect = lower value.
[17] abbreviates: H69AR cells, compound alone cytotoxicity.

SMILES strings stand for the structures. Results filed as inconclusive are left out. Active and inactive are the calls of the source.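 How the source made its calls, unless noted: active means inhibition over a set limit, the all-compound mean plus 3 SD, in both replicate runs; inconclusive means over that limit in just one replicate run; inactive means at or under that limit in both runs.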

Receptor tyrosine-protein kinase erbB-2 (Homo sapiens), sequence (P04626 whole entry, looked up): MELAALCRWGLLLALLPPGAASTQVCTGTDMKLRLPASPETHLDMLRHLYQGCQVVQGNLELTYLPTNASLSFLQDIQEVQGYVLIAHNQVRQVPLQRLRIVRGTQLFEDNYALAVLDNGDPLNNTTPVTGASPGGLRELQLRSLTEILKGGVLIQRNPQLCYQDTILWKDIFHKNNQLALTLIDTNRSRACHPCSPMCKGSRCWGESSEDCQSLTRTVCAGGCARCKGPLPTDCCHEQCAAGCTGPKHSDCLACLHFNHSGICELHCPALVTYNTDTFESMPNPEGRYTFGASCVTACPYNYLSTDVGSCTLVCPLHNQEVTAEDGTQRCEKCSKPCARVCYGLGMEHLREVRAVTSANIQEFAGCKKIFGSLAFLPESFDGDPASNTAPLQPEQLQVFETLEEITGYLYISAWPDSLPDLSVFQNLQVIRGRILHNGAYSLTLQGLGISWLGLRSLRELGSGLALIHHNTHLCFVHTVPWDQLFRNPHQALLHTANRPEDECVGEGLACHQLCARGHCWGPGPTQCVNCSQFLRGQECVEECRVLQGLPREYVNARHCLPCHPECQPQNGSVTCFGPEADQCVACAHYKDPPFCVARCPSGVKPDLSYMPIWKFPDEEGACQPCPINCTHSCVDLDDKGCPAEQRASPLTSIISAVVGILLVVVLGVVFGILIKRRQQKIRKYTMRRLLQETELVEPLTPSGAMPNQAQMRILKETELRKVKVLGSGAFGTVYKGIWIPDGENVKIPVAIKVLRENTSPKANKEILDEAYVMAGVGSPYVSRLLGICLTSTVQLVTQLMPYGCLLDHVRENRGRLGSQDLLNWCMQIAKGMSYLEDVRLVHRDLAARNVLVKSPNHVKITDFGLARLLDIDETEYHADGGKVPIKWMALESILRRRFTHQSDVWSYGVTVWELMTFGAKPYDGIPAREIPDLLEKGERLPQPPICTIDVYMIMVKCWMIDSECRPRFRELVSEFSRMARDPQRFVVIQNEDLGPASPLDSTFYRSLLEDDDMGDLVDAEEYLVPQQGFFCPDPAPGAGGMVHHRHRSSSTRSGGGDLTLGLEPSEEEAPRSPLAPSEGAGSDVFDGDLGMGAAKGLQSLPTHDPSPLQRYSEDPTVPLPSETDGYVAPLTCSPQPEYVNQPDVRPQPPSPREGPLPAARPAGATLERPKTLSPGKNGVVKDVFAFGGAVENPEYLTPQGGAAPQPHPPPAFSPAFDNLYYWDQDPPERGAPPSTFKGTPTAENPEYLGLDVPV

In the case of `CCCCn1c2c(c3ccccc31)CCc1nonc1-2`, the viability (in general, a read-out of living cells in per cent, often relative to untreated cells) in assay [1] was 107%; in assay [3], 107% (inactive); in [4] it was 89.6% (inactive); in assay [5] it was 103% (inactive); in assay [6] (setting [16]), 105%; in assay [6] (setting [17]), 103%. Further, the figures for the viability in assay [12] and in assay [13] were 80.4% (inactive) and 78.4% (inactive), respectively. In addition, the Her2 level in [2] was 108% (inactive). For the same molecule, in [6] (H69AR cells + 2 uM doxorubicin), the differential viability (reversal) was -2.16% (inactive). The inhibition (commonly the change of the read-out against control, counted positive when it falls) in [7] is -0.77% (inactive); in assay [8] it was -3.67% (inactive); in [14], 2.28% (inactive). Besides, the results for the growth inhibition in assay [9] and in [10] were -8.86% (inactive) and -29.4% (inactive), respectively. Further, the viability increase in assay [11] is 1.75% (inactive). In addition, in assay [15], the RAM network inhibition is 2.83% (inactive).
As to `COc1cc2c(cc1OC)C(C)N(C(=O)Cn1ncc3c1-c1ccccc1OC3)CC2` (stereo not drawn), the viability in assay [1] was 90.5%; in assay [3] it was 90.5% (inactive); in [4], 111% (inactive); in assay [5], 87.2% (inactive); in [6] (setting [16]), 86.9%; in assay [6] (setting [17]), 87.2%. The viability in [12] was 89.5% (inactive); in assay [13] it was 89.8% (inactive). Further, the Her2 level in assay [2] was 104% (inactive). For the same molecule, the differential viability (reversal) in assay [6] (H69AR cells + 2 uM doxorubicin) was 0.365% (inactive). Moreover, the inhibition in assay [7] is -2.31% (inactive); in [8], 2.33% (inactive); in assay [14] it was 0.41% (inactive). The growth inhibition is -9.09% (inactive) in [9] and -8.14% (inactive) in assay [10]. The viability increase in [11] was -2.56% (inactive). Moreover, the RAM network inhibition in [15] is 1.88% (inactive).
Consider `c1ccc(C2(Cn3ccc4ccccc43)OCCO2)cc1`, for which the viability in assay [1] is 89%; in assay [3] it was 89% (inactive); in [4] it was 93.7% (inactive); in assay [5], 94.9% (inactive); in assay [6] (setting [16]), 87.1%; in assay [6] (setting [17]) it was 94.9%. The viability in assay [12] is 81.6% (inactive); in assay [13], 81.8% (inactive). Moreover, the Her2 level in assay [2] is 104% (inactive). Moreover, the differential viability (reversal) in assay [6] (H69AR cells + 2 uM doxorubicin) was 7.87% (inactive). The inhibition in assay [7] is -0.78% (inactive); in assay [8] it was 3.44% (inactive); in assay [14] it was 1.63% (inactive). The growth inhibition in [9] is -4.05% (inactive); in assay [10], -10.5% (inactive). The viability increase in assay [11] is -3.2% (inactive). Also, in assay [15], the RAM network inhibition is 6.65% (inactive).
As for `COC(=O)CSc1nc2nc(C)cc(C)n2n1`, the viability in assay [1] is 99%; in [3] it was 99% (inactive); in [4], 88.8% (inactive); in assay [5], 99.7% (inactive); in assay [6] (setting [16]), 94.3%; in assay [6] (setting [17]), 99.7%. Moreover, the viability in assay [12] is 97.7% (inactive); in [13] it was 91.2% (inactive). Besides, the Her2 level in [2] was 96.5% (inactive). The differential viability (reversal) in assay [6] (H69AR cells + 2 uM doxorubicin) is 5.46% (inactive). Further, the values for the inhibition in assay [7], in assay [8] and in assay [14] were -3.73% (inactive), 3.17% (inactive) and 2.01% (inactive), respectively. For the same molecule, the results for the growth inhibition in assay [9] and in [10] were -2.5% (inactive) and 1.47% (inactive), respectively. In assay [11], the viability increase was -0.51% (inactive). Besides, the RAM network inhibition in assay [15] was 2.93% (inactive).
For the molecule `CC(=O)Nc1cccc(Oc2nc(C)cc(C)c2C#N)c1`, the viability in [1] was 96.5%; in assay [3], 96.5% (inactive); in assay [4], 94.1% (inactive); in assay [5], 87.3% (inactive); in assay [6] (setting [16]), 91.7%; in assay [6] (setting [17]), 87.3%. Further, the viability in assay [12] was 107% (inactive); in assay [13] it was 102% (inactive). Besides, the Her2 level in [2] is 106% (inactive). Moreover, the differential viability (reversal) in assay [6] (H69AR cells + 2 uM doxorubicin) is -4.33% (inactive). The inhibition in assay [7] was -2% (inactive); in assay [8], 0.5% (inactive); in assay [14], 1.34% (inactive). Besides, the growth inhibition is -17.1% (inactive) in assay [9] and -19.5% (inactive) in [10]. Further, the viability increase in [11] is 2.21% (inactive). Moreover, in assay [15], the RAM network inhibition was 0.78% (inactive).
With `CCOC(=O)c1ccc(NC(=O)Cn2cc3c(n2)CCC(C)C3)cc1` (stereo not drawn), the viability was 91.5% in [1]; 91.5% (inactive) in assay [3]; 91.4% (inactive) in assay [4]; 91.9% (inactive) in assay [5]; 99.5% in assay [6] (setting [16]); 91.9% in [6] (setting [17]). For the same molecule, the viability in assay [12] was 102% (inactive); in assay [13], 106% (inactive). In addition, the Her2 level in assay [2] was 92% (inactive). Moreover, in assay [6] (H69AR cells + 2 uM doxorubicin), the differential viability (reversal) was -7.62% (inactive). For the same molecule, the values for the inhibition in assay [7], in assay [8] and in [14] were -2.8% (inactive), -2.13% (inactive) and 1.92% (inactive), respectively. Further, the growth inhibition in assay [9] was -3.82% (inactive); in assay [10], 5.5% (inactive). Besides, the viability increase in assay [11] is 0.35% (inactive). Further, in [15], the RAM network inhibition is 6.92% (inactive).
For the molecule `COc1ccc(NC(=O)C2CCCN2S(=O)(=O)c2cccc3cccnc23)c(OC)c1` (stereo not drawn), the viability in [1] was 96%; in assay [3], 96% (inactive); in [4], 90.5% (inactive); in assay [5], 95% (inactive); in [6] (setting [16]), 95.9%; in assay [6] (setting [17]), 95%. The viability in [12] was 91.6% (inactive); in [13], 84.3% (inactive). Also, in assay [2], the Her2 level was 106% (inactive). Moreover, the differential viability (reversal) in [6] (H69AR cells + 2 uM doxorubicin) was -0.87% (inactive). Further, the inhibition was 91.4% (active) in assay [7], 84.7% (active) in [8] and 0.91% (inactive) in assay [14]. For the same molecule, the growth inhibition is 98.5% (active) in [9] and 95.7% (active) in [10]. Moreover, the viability increase in assay [11] is -2.76% (inactive). For the same molecule, the RAM network inhibition in assay [15] was -1.73% (inactive).
For the molecule `CCOC(=O)c1ccccc1NC(=O)CSc1nccn1C`, the viability in assay [1] is 89%; in assay [3], 89% (inactive); in [4], 94% (inactive); in assay [5] it was 108% (inactive); in assay [6] (setting [16]) it was 92.7%; in assay [6] (setting [17]), 108%. Further, the viability is 102% (inactive) in [12] and 98.2% (inactive) in assay [13]. The Her2 level in assay [2] was 94% (inactive). Moreover, the differential viability (reversal) in assay [6] (H69AR cells + 2 uM doxorubicin) is 15.5% (inactive). In addition, the inhibition in assay [7] was 0.91% (inactive); in [8] it was -3.44% (inactive); in assay [14], 1.55% (inactive). The results for the growth inhibition in [9] and in assay [10] were -4.88% (inactive) and 3.13% (inactive), respectively. For the same molecule, the viability increase in [11] was -1.73% (inactive). The RAM network inhibition in assay [15] was 1.28% (inactive).
Take `COc1ccc(S(=O)(=O)Cc2ccc(C(=O)N3CCOCC3)o2)cc1`: the viability in [1] is 106%; in assay [3], 106% (inactive); in assay [4], 94.2% (inactive); in [5], 99.5% (inactive); in assay [6] (setting [16]) it was 101%; in [6] (setting [17]), 99.5%. Further, the viability is 111% (inactive) in [12] and 99.2% (inactive) in [13]. The Her2 level in assay [2] was 126% (inactive). Further, the differential viability (reversal) in [6] (H69AR cells + 2 uM doxorubicin) was -1.56% (inactive). In addition, the inhibition in assay [7] was 0% (inactive); in assay [8] it was -0.83% (inactive); in assay [14], 0.96% (inactive). Moreover, the growth inhibition is -4.55% (inactive) in assay [9] and -13.3% (inactive) in assay [10]. In addition, the viability increase in assay [11] is -0.14% (inactive). Besides, in assay [15], the RAM network inhibition was 1.62% (inactive).
